From PubChem BioAssay (EPA / NIEHS)
Inconclusive results are not listed. Activity calls are given as the source filed them. The calls were made as follows, unless noted: active = hit-call score of the fitted dose curve at least 0.9, where 1 is the maximum; inconclusive = response in the unintended direction; inactive = score below 0.9.

Columns and labels:
[1] = target: Bile acid receptor (Homo sapiens) (UniProt Q96RI1); assay: ATG_FXR_TRANS: Attagene TRANS-FACTORIAL HepG2 Assay for Farnesoid X Receptor (FXR) (AID 2282979); conditions: HepG2 Attagene TRANS FXR-GAL4 reporter transcription;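 also: hits raise reporter mRNA above DMSO so AC50 marks FXR activation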
How it was run: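 Read-out: fluorescent reporter transcripts quantified by capillary electrophoresis after RT-PCR of total RNA. Source cells were HepG2 transiently carrying chimeric NR-GAL4 plus GAL4-UAS reporter units, dosed 24 h. Activity fitted upward relative to DMSO baseline.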

[2] = target: Oxysterols receptor LXR-alpha (Homo sapiens) (UniProt Q13133); assay: ATG_LXRa_TRANS: Attagene TRANS-FACTORIAL HepG2 Assay for human Liver X Receptor alpha (LXRa) (AID 2282980); conditions: HepG2 Attagene TRANS reporter, LXRa transactivation
How it was run: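 Read-out: reporter transcript levels by RT-PCR plus capillary electrophoresis, fluorescence intensity. Transiently transfected HepG2, exogenous NR-GAL4 chimera, GAL4-UAS reporters; 24 h compound exposure. Activity = increase over DMSO negative control.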

[3] = target: Oxysterols receptor LXR-beta (Homo sapiens) (UniProt P55055); assay: ATG_LXRb_TRANS: Attagene TRANS-FACTORIAL HepG2 Assay for human Liver X Receptor beta (LXRb) (AID 2282981); conditions: HepG2 Attagene TRANS GAL4-LXRb reporter, mRNA
How it was run: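 Gain-of-signal mRNA reporter endpoint, DMSO as negative control. Transiently transfected HepG2 cells carrying the NR-Gal4 chimera and GAL4-UAS reporter units were treated 24 h; transcripts quantified by RT-PCR and capillary electrophoresis fluorescence.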

[4] = target: Hepatocyte nuclear factor 4-alpha (Homo sapiens) (UniProt P41235); assay: ATG_HNF4a_TRANS: Attagene TRANS-FACTORIAL HepG2 Assay for human Hepatocyte Nuclear Factor 4 alpha (HNF4a) (AID 2282982); conditions: HepG2 HNF4a transactivation reporter, mRNA readout
How it was run: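 Gain-of-signal mRNA induction, relative to DMSO vehicle, was read after 24 h compound treatment of HepG2 cells bearing transfected GAL4-UAS reporters. Detection used RT-PCR, 6-FAM primer extension and capillary electrophoresis.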

[5] = ATG_M_06_TRANS: Attagene TRANS-FACTORIAL HepG2 Assay for M06 Transcription Factor (Internal Marker) (AID 2282983); conditions: HepG2 Attagene TRANS M06 internal marker reporter
How it was run: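 After a 24 h chemical treatment of transfected HepG2, RNA underwent DNase I treatment, reverse transcription and reporter-specific PCR; labelled, HpaI-digested products were sized by capillary electrophoresis. Signal increase relative to DMSO defined activity.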

[6] = target: Nuclear respiratory factor 1 (Homo sapiens) (UniProt Q16656); assay: ATG_NRF1_CIS: Attagene CIS-FACTORIAL HepG2 Assay for human Nuclear Respiratory Factor 1 (NRF1) Orphan Gene (AID 2282987; active = hit-call score of the fitted dose curve at least 0.9, where 1 is the maximum; inactive = score below 0.9); conditions: HepG2 NRF1 cis-element reporter, Attagene multiplex; actives raise or lower the signal
How it was run: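 Endogenous NRF1-driven reporter transcription measured in transiently transfected human HepG2 liver cells. Readout: reporter mRNA by RT-PCR and capillary electrophoresis with fluorescence detection, 24 h post-dosing. Gain or loss of signal fitted relative to DMSO baseline.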

[7] = ATG_NFI_CIS: Attagene CIS-FACTORIAL HepG2 Assay for human Nuclear Factor I (NFI) (AID 2282989; active = hit-call score of the fitted dose curve at least 0.9, where 1 is the maximum; inactive = score below 0.9); conditions: HepG2 cis-regulatory reporter, NFI response element transcription; actives raise or lower the signal
How it was run: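 Transfected HepG2 liver cells, exposed 24 h, supplied total RNA for oligo(dT) reverse transcription and reporter-specific PCR. Labelled, HpaI-cut fragments were sized by capillary electrophoresis; DMSO set the baseline for bidirectional fitting.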

[8] = ATG_M_32_TRANS: Attagene TRANS-FACTORIAL HepG2 Assay for M32 Transcription Factor (Internal Marker) (AID 2282984); conditions: HepG2 Attagene TRANS M32 internal marker reporter;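 also: transcript level of a background control reporter unit measured by RT-PCR and capillary electrophoresis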
How it was run: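 Capillary electrophoresis of 6-FAM-labelled reporter fragments gives the signal; data fitted for gain over DMSO negative control. Source: HepG2 cells bearing transient multiple reporter transcription units, 24 h exposure.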

[9] = target: Nuclear receptor subfamily 4 group A member 2 (Homo sapiens) (UniProt P43354); assay: ATG_NURR1_TRANS: Attagene TRANS-FACTORIAL HepG2 Assay for human Nuclear Receptor Related Protein 1 (NURR1) (AID 2282985); conditions: HepG2 Attagene TRANS reporter, mRNA readout
How it was run: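 HepG2 / transient MRTU transfection / 24 h compound exposure / RT-PCR + CE fluorescence of reporter mRNA / gain-of-signal vs DMSO.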

[10] = target: Transcriptional activator Myb (Homo sapiens) (UniProt P10242); assay: ATG_Myb_CIS: Attagene CIS-FACTORIAL HepG2 Assay for human Myeloblastosis (Myb) Proto-Oncogene Transcription Factor (AID 2282986; active = hit-call score of the fitted dose curve at least 0.9, where 1 is the maximum; inactive = score below 0.9); conditions: HepG2 Attagene CIS-FACTORIAL Myb reporter transcription; actives raise or lower the signal
How it was run: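 HepG2, transient MRTU transfection (cis-element promoters, endogenous TF activity), 24 h compound exposure. Readout: reporter mRNA via RT-PCR, 6-FAM labeling, HpaI digest, capillary electrophoresis. Gain/loss fit vs DMSO.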

Sequence of Hepatocyte nuclear factor 4-alpha (Homo sapiens) (P41235 whole entry, looked up, the tested form may be a part): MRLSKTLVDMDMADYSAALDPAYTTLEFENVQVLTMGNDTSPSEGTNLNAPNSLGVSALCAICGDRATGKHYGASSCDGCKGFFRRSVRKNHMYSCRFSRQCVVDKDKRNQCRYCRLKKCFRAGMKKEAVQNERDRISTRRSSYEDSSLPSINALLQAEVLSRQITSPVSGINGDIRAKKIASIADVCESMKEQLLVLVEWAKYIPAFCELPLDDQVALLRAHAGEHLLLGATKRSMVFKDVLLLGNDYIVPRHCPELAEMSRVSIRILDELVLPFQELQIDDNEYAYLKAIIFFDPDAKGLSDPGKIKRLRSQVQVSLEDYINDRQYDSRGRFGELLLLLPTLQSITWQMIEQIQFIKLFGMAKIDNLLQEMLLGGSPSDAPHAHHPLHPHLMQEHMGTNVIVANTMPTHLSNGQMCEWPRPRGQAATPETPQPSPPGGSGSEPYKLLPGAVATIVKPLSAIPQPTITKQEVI
Sequence of Nuclear receptor subfamily 4 group A member 2 (Homo sapiens) (P43354 whole entry, looked up): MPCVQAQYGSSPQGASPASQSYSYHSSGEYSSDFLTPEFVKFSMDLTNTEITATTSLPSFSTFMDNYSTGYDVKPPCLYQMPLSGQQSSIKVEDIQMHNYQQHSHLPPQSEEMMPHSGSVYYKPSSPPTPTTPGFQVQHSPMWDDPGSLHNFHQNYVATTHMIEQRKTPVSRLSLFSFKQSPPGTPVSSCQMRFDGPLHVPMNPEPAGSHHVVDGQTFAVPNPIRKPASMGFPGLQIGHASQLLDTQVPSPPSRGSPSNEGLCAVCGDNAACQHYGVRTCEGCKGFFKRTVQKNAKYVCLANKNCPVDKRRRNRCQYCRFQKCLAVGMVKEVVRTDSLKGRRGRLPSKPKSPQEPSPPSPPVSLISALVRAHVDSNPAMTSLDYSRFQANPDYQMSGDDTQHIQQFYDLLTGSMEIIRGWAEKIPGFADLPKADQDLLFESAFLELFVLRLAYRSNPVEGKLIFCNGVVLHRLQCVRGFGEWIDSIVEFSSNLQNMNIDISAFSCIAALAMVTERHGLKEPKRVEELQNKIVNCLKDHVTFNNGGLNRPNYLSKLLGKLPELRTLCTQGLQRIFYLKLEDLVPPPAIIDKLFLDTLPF
Sequence of Oxysterols receptor LXR-alpha (Homo sapiens) (Q13133 whole entry, looked up, the tested form may be a part): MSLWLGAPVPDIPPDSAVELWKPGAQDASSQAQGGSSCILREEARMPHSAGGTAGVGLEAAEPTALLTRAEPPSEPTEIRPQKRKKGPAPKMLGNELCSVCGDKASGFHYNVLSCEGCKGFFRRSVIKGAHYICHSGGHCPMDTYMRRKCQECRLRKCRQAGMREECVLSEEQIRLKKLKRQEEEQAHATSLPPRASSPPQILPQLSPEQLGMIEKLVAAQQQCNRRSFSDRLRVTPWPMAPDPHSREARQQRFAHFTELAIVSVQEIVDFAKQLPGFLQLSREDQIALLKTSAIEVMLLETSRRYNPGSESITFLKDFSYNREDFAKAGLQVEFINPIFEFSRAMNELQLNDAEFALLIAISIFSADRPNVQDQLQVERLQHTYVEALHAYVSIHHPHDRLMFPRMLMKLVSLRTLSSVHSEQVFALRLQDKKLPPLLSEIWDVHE
Sequence of Nuclear respiratory factor 1 (Homo sapiens) (Q16656 whole entry, looked up): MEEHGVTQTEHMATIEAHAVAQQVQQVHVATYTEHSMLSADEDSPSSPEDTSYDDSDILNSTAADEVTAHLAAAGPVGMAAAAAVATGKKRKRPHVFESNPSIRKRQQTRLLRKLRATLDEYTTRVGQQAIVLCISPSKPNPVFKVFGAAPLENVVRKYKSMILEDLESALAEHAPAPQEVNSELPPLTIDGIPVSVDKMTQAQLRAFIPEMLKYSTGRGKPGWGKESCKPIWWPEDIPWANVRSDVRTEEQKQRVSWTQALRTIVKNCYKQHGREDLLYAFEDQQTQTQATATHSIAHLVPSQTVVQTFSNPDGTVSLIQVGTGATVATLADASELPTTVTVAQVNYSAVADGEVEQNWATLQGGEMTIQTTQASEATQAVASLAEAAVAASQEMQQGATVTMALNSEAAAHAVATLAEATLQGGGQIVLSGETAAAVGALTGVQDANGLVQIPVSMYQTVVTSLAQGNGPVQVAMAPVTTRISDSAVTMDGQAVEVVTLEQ
Sequence of Transcriptional activator Myb (Homo sapiens) (P10242 whole entry, looked up): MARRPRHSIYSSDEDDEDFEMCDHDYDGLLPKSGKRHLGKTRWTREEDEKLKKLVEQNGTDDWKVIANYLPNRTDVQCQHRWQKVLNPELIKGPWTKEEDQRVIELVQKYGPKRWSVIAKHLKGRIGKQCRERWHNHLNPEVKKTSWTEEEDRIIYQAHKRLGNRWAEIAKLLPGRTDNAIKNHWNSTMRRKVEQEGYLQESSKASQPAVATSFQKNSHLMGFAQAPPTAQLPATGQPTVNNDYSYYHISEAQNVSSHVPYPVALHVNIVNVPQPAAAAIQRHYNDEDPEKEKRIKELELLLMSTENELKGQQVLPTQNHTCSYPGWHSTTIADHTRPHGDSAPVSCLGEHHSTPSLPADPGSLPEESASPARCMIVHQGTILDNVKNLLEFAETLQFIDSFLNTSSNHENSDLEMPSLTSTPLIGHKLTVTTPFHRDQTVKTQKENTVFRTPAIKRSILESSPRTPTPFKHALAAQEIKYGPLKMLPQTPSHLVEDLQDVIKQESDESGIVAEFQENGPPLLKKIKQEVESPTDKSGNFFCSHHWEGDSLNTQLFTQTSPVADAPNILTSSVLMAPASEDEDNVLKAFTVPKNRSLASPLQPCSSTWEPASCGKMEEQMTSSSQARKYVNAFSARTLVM
Sequence of Oxysterols receptor LXR-beta (Homo sapiens) (P55055 whole entry, looked up, the tested form may be a part): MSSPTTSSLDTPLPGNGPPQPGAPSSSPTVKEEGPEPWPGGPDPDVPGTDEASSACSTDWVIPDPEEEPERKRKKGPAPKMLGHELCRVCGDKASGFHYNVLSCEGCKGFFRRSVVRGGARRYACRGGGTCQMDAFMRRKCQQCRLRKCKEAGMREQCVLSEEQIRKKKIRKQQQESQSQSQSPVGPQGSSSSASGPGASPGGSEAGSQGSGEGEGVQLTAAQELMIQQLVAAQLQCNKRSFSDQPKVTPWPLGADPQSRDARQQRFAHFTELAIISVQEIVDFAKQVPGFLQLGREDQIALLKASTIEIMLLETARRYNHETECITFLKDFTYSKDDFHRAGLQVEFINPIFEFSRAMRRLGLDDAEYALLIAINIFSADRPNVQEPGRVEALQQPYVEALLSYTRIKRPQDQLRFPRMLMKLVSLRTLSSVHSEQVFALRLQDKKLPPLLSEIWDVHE
Sequence of Bile acid receptor (Homo sapiens) (Q96RI1 whole entry, looked up, the tested form may be a part): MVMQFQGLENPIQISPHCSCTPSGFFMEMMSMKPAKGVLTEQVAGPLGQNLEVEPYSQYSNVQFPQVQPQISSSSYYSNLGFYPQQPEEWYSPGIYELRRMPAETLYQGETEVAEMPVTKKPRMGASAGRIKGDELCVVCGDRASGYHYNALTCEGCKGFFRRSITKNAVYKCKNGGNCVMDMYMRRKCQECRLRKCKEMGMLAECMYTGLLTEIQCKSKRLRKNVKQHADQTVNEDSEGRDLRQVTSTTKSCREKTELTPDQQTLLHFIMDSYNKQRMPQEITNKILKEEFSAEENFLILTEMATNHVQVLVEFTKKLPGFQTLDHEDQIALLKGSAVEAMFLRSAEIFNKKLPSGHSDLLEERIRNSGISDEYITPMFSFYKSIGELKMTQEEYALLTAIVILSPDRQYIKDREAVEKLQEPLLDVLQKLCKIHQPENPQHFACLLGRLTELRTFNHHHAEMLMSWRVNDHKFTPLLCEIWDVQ

| SMILES | outcome [1] | outcome [2] | outcome [3] | outcome [4] | outcome [5] | outcome [6] | outcome [7] | outcome [8] | outcome [9] | outcome [10] | AC50 [9] | AC50 [10] | AC50 [7] | AC50 [6] |
| --- | --- | --- | --- | --- | --- | --- | --- | --- | --- | --- | --- | --- | --- | --- |
| C=CC(F)(C(F)(F)F)C(F)(F)C(F)(F)F (configuration not stated) | inactive | inactive | inactive | inactive | inactive | inactive | inactive |  |  |  |  |  |  |  |
| CN(C)c1ccc(N=O)cc1 | inactive | inactive | inactive | inactive | inactive | inactive | inactive | inactive | inactive | inactive |  |  |  |  |
| C=CCOC(N)=O | inactive |  | inactive | inactive | inactive | inactive | inactive | inactive | inactive |  |  |  |  |  |
| Nc1ccc(Br)cc1 | inactive |  | inactive | inactive | inactive | inactive | inactive | inactive | inactive | inactive |  |  |  |  |
| CCOC(=O)Cc1ccccc1 | inactive | inactive | inactive |  | inactive | inactive | inactive | inactive | inactive |  |  |  |  |  |
| COC(=O)c1cc(Oc2ccc(Cl)cc2Cl)ccc1[N+](=O)[O-] | inactive | inactive | inactive | inactive | inactive | inactive | inactive | inactive |  | inactive | 32.3 µM (active) |  |  |  |
| CCOCn1c(-c2ccc(Cl)cc2)c(C#N)c(Br)c1C(F)(F)F | inactive | inactive | inactive | inactive | inactive | inactive |  | inactive | inactive |  |  | 78.8 µM (active) | 48.7 µM (active) |  |
| CCCCCCCCCCCCN(C)C | inactive | inactive | inactive |  | inactive |  |  |  |  | inactive |  |  | 57.2 µM (active) |  |
| O=C1C=CC(=O)c2ccccc21 | inactive | inactive | inactive |  | inactive | inactive | inactive | inactive | inactive | inactive |  |  |  |  |
| COc1ccc([N+](=O)[O-])cc1O | inactive | inactive |  |  | inactive | inactive | inactive | inactive |  | inactive |  |  |  |  |
| O=C/C(Cl)=C(/Cl)C(=O)O | inactive |  | inactive | inactive | inactive |  | inactive | inactive | inactive | inactive |  |  |  |  |
| CCOC(=O)OC1=C(c2cc(C)ccc2C)C(=O)NC12CCC(OC)CC2 (configuration not stated) | inactive | inactive | inactive | inactive | inactive | inactive | inactive | inactive | inactive |  |  |  |  |  |
| COP(=S)(OC)Oc1cc(Cl)c(I)cc1Cl | inactive |  | inactive | inactive | inactive |  |  | inactive | inactive |  |  | 49.5 µM (active) | 29.1 µM (active) | 55.6 µM (active) |
| CCCCOP(=O)(CCCC)OCCCC | inactive |  |  | inactive | inactive | inactive | inactive | inactive |  |  |  |  |  |  |
| CC(F)(F)CC(F)(F)F | inactive |  |  | inactive | inactive | inactive | inactive | inactive |  | inactive |  |  |  |  |
| OC(c1ccc(Cl)cc1)(c1ccc(Cl)cc1)c1cccnc1 | inactive |  |  | inactive | inactive | inactive | inactive |  | inactive | inactive |  |  |  |  |
| CC(C)C(C)(N)C#N (configuration not stated) | inactive |  | inactive |  |  | inactive | inactive |  |  | inactive |  |  |  |  |
| [F][Sn]([c]1ccccc1)([c]1ccccc1)[c]1ccccc1 | inactive |  | inactive | inactive |  |  |  | inactive |  |  | 0.00363 µM (active) |  | 0.312 µM (active) |  |
| CC(C)[C@@H](Nc1ccc(C(F)(F)F)cc1Cl)C(=O)OC(C#N)c1cccc(Oc2ccccc2)c1 (some centres not stated) | inactive |  |  | inactive | inactive | inactive | inactive |  | inactive | inactive |  |  |  |  |
| Cc1ccc(CCl)cc1 | inactive |  | inactive | inactive | inactive | inactive | inactive | inactive |  | inactive |  |  |  |  |
| C=CCc1ccccc1O | inactive |  | inactive | inactive | inactive | inactive | inactive | inactive |  | inactive |  |  |  |  |
| N#Cc1ccccc1Cl | inactive |  | inactive |  | inactive | inactive | inactive |  |  | inactive |  |  |  |  |
| O=S(=O)(F)C(F)(F)C(F)(F)C(F)(F)C(F)(F)F | inactive |  | inactive | inactive | inactive | inactive | inactive | inactive |  | inactive |  |  |  |  |
| Clc1cc(C(Cl)(Cl)Cl)cnc1Cl | inactive |  | inactive | inactive |  | inactive |  |  |  | inactive |  |  | 44.8 µM (active) |  |
| CCC[CH2][Sn]([CH2]CCC)([CH2]CCC)[CH2]CCC | inactive |  | inactive |  |  | inactive |  |  |  | inactive | 0.497 µM (active) |  | 17.3 µM (active) |  |
| CCOC(=O)CCN(SN(C)C(=O)Oc1cccc2c1OC(C)(C)C2)C(C)C | inactive |  |  | inactive | inactive | inactive | inactive | inactive |  | inactive | 157 µM (active) |  |  |  |
| OC(Cc1ccccc1Cl)(Cn1cncn1)C1(Cl)CC1 (configuration not stated) | inactive |  | inactive | inactive |  | inactive | inactive | inactive | inactive | inactive |  |  |  |  |
| CCC[CH2][Sn]([Cl])([Cl])[CH2]CCC | inactive |  |  | inactive | inactive |  |  |  |  | inactive |  |  | 0.458 µM (active) | 0.778 µM (active) |
